Measured values taken from the antibiotic and cytotoxicity screens of Wong et al. (2023).
The campaign covered roughly 39,000 compounds. About 1,500 (3.8%) were called active. Shown is part of a subset that was picked to be rich in actives.

Test system: HSkMC (human skeletal muscle cells)
Test: cytotoxicity call (relative viability < 0.9)
Settings: 10 µM

| Compound | cytotoxicity call |
| --- | --- |
| C=CCNC(=O)[C@H]1[C@@H]2C(=O)O[C@@H](c3ccccc3)[C@@H](c3ccccc3)N2[C@@H](c2ccc(OCCO)cc2)[C@]12C(=O)Nc1ccc(C#CC3=CCCCC3)cc12 | inactive |
| CO[C@H](CN(C)C(=O)c1ccc2c(c1)OCO2)[C@H](C)CN([C@H](C)CO)S(=O)(=O)c1ccc(C)cc1 | inactive |
| CO[C@H]1CN(C)C(=O)c2cc(NC(=O)NC(C)C)ccc2OC[C@H](C)N(Cc2ccc(-c3ccccn3)cc2)C[C@@H]1C | inactive |
| C[C@H](CO)N1C[C@H](C)[C@@H](CN(C)C(=O)Nc2ccccc2F)Oc2ncc(Br)cc2C1=O | inactive |
| C[C@H](CO)N1C[C@H](C)[C@@H](CN(C)Cc2ccc(C(F)(F)F)cc2)Oc2ccc(NC(=O)Nc3ccc(F)cc3)cc2C1=O | active |
| CC(C)(C)[S@](=O)N1Cc2cc(C(=O)N[C@@H]3CCN(Cc4ccccc4)C3)nc(-c3cccc(-c4cccnc4)c3)c2[C@@H]1CCO | inactive |
| Nc1ccc2oc3c(c2c1)CCCC3 | inactive |
| C[C@@H]1CN([C@@H](C)CO)C(=O)c2cc(NC(=O)CCCCCC(=O)Nc3ccccc3N)ccc2O[C@@H]1CN(C)Cc1ccc(-c2ccccc2)cc1 | inactive |
| O=C(C=CC=Cc1ccc2c(c1)OCO2)N1CCCCC1 | inactive |
| C[C@@H]1CCCCO[C@@H](CN(C)Cc2ccc(Cl)c(Cl)c2)[C@H](C)CN([C@H](C)CO)C(=O)c2cc(NS(=O)(=O)c3ccc(F)cc3)ccc2O1 | active |
| C[C@@H]1CCCCO[C@@H](CN(C)C(=O)Nc2ccc(F)cc2)[C@@H](C)CN([C@H](C)CO)C(=O)c2cc(NC(=O)CCCN(C)C)ccc2O1 | inactive |
| Cc1ccc(S(=O)(=O)N(C)C[C@H]2Oc3ccc(N(C)C)cc3CC(=O)N([C@H](C)CO)C[C@@H]2C)cc1 | inactive |
| C[C@@H]1CN([C@H](C)CO)C(=O)c2cc(NC(=O)Nc3ccc(F)cc3)ccc2O[C@@H](C)CCCCO[C@@H]1CN(C)CC1CCCCC1 | active |
| C[C@@H]1CN([C@@H](C)CO)C(=O)Cc2cc(NC(=O)Nc3ccc(C(F)(F)F)cc3)ccc2O[C@H]1CN(C)C(=O)Nc1ccc(F)cc1 | inactive |
| C[C@H](CO)N1C[C@H](C)[C@@H](CN(C)C(=O)CN(C)C)Oc2cc(-c3cncnc3)ccc2S1(=O)=O | inactive |
| C[C@@H]1CN([C@@H](C)CO)C(=O)Cc2cc(NS(=O)(=O)c3cccs3)ccc2O[C@H]1CN(C)Cc1ccc(Cl)c(Cl)c1 | inactive |
| COCC(=O)Nc1ccc2c(c1)C(=O)N(C)[C@H]1CC[C@@H](CC(=O)NCc3ccccc3Cl)O[C@@H]1CO2 | inactive |
| C[C@H]1CN([C@@H](C)CO)C(=O)c2cc(NC(=O)Nc3cccc4ccccc34)ccc2O[C@@H]1CN(C)Cc1ccc(C(=O)O)cc1 | inactive |
| C[C@H](CO)N1C[C@H](C)[C@H](CN(C)S(C)(=O)=O)OCCCC[C@H](C)Oc2ccc(NS(=O)(=O)c3ccc(F)cc3)cc2C1=O | inactive |
| C[C@@H]1CN([C@@H](C)CO)C(=O)c2cccc(NC(=O)Nc3ccccc3)c2O[C@H]1CN(C)Cc1ccc(C(=O)Nc2ccccc2N)cc1 | inactive |
| CNC[C@H]1OCCCC[C@H](C)Oc2ccc(NS(=O)(=O)c3cn(C)cn3)cc2C(=O)N([C@@H](C)CO)C[C@@H]1C | inactive |
| Cc1ccc(S(=O)(=O)Nc2ccc3c(c2)C(=O)N([C@@H](C)CO)C[C@H](C)[C@@H](CN(C)C(=O)NC2CCCCC2)OCCCC[C@H](C)O3)cc1 | inactive |

| Compound | cytotoxicity call |
| --- | --- |
| CCS(=O)(=O)NCC[C@H]1CC[C@H](NC(=O)Cc2ccccn2)[C@H](CO)O1 | inactive |
| Cn1nnc2c(Cl)ncnc21 | inactive |
| C[C@H](CO)N1C[C@H](C)[C@@H](CN(C)Cc2ccc(-c3ccccc3)cc2)Oc2ccc(NC(=O)Nc3ccc(C(F)(F)F)cc3)cc2C1=O | active |
| O=C(N[C@H]1CC[C@@H](CCNS(=O)(=O)c2ccc(F)cc2)O[C@H]1CO)C1CC1 | inactive |
| C[C@@H]1CCCCO[C@@H](CN(C)CC2CC2)[C@@H](C)CN([C@H](C)CO)C(=O)c2cc(NC(=O)Nc3cccc4ccccc34)ccc2O1 | inactive |
| C[C@@H]1CCCCO[C@H](CN(C)S(=O)(=O)c2cccs2)[C@@H](C)CN([C@H](C)CO)C(=O)c2cc(NC(=O)Nc3ccc(C(F)(F)F)cc3)ccc2O1 | inactive |
| Cc1ccc(S(=O)(=O)Nc2cccc3c2O[C@@H](CN(C)S(=O)(=O)c2cccs2)[C@H](C)CN([C@@H](C)CO)C3=O)cc1 | inactive |
| C[C@@H]1CN([C@@H](C)CO)C(=O)Cc2cc(NC(=O)Nc3ccc(F)cc3)ccc2O[C@@H]1CN(C)Cc1ccc(-c2ccccc2)cc1 | inactive |
| COc1ccc(C[C@@H]2c3cc(OC)c(OC)cc3CC[N@+]2(C)CCC(=O)OCCCCCOC(=O)CC[N@@+]2(C)CCc3cc(OC)c(OC)cc3[C@H]2Cc2ccc(OC)c(OC)c2)cc1OC | active |
| CCOC(=O)N(C)C[C@H]1OCc2cn(nn2)CCCC(=O)N([C@@H](C)CO)C[C@@H]1C | inactive |
| COc1cccc(S(=O)(=O)N2C[C@H](O)COC[C@@H]3O[C@@H](CC(=O)NCCCN4CCOCC4)CC[C@H]32)c1 | inactive |
| CO[C@H]1CN(C)C(=O)c2cc(NC(=O)Nc3ccccc3F)ccc2OC[C@H](C)N(Cc2ccccc2C(=O)O)C[C@H]1C | inactive |
| C[C@@H]1CN([C@@H](C)CO)C(=O)c2cc(NS(=O)(=O)c3ccc(F)cc3)ccc2O[C@H]1CN(C)Cc1ccc(Cl)c(Cl)c1 | active |
| Cc1ccsc1[C@@H](O)CN | inactive |
| CC(NCCc1ccc(O)cc1)C(O)c1ccc(O)cc1.Cl (stereo unspecified) | inactive |
| C[C@H](CO)N1C[C@H](C)[C@@H](CN(C)Cc2ccc(-c3ccccc3)cc2)Oc2ccc(NS(=O)(=O)c3ccccc3)cc2CC1=O | inactive |
| Cc1ccc2sc(N(CCCN(C)C)C(=O)c3ccc(S(=O)(=O)N(C)Cc4ccccc4)cc3)nc2c1C | active |
| C[C@H]1CCCCO[C@H](CN(C)C(=O)c2ccccc2)[C@@H](C)CN([C@@H](C)CO)C(=O)c2cc(NC(=O)Nc3ccc(C(F)(F)F)cc3)ccc2O1 | inactive |
| C[C@H]1CN([C@@H](C)CO)C(=O)c2cccc(NC(=O)Nc3ccc4c(c3)OCO4)c2O[C@H]1CN(C)Cc1ccc(-c2ccccc2)cc1 | inactive |
| C[C@@H]1CN([C@H](C)CO)C(=O)c2cc(NC(=O)Nc3ccc4c(c3)OCO4)ccc2O[C@@H]1CN(C)Cc1ccc(C(F)(F)F)cc1 | active |
| C[C@@H]1CCCCO[C@@H](CN(C)C(=O)C2CCCCC2)[C@@H](C)CN([C@H](C)CO)C(=O)c2cc(NC(=O)Nc3ccc(C(F)(F)F)cc3)ccc2O1 | inactive |
| Cc1ccc(S(=O)(=O)Nc2ccc3c(c2)C(=O)N([C@H](C)CO)C[C@H](C)[C@@H](CN(C)S(C)(=O)=O)O3)cc1 | inactive |

| Compound | cytotoxicity call |
| --- | --- |
| Cc1cccc2c3c(ccc12)C1=C(C(=O)C3=O)C(C)CO1 (stereo unspecified) | inactive |
| C[C@H](CO)N1C[C@H](C)[C@H](CN(C)C(=O)Nc2ccc(C(F)(F)F)cc2)OCCCC[C@H](C)Oc2ccc(NC(=O)c3ccccc3)cc2C1=O | inactive |
| C[C@H](CO)N1C[C@H](C)[C@@H](CN(C)Cc2ccc(-c3ccccc3)cc2)Oc2c(NC(=O)Nc3ccccc3)cccc2C1=O | inactive |
| C[C@H](CO)N1C[C@H](C)[C@@H](CN(C)C(=O)Nc2cccc(F)c2)Oc2cc(C#CC3(O)CCCC3)ccc2S1(=O)=O | inactive |
| C[C@H](CO)N1C[C@H](C)[C@H](CN(C)Cc2ccc(Cl)c(Cl)c2)Oc2ccc(NC(=O)Cc3ccccc3)cc2C1=O | inactive |
| C[C@@H]1CCCCO[C@@H](CN(C)C(=O)Nc2cccc3ccccc23)[C@@H](C)CN([C@H](C)CO)C(=O)c2cc(NC(=O)C3CCCCC3)ccc2O1 | active |
| C[C@@H]1CN([C@H](C)CO)C(=O)c2cc(NC(=O)Nc3ccc(C(F)(F)F)cc3)ccc2O[C@@H](C)CCCCO[C@H]1CN(C)Cc1ccc2c(c1)OCO2 | active |
| C[C@@H]1CN([C@H](C)CO)C(=O)c2cc(NS(=O)(=O)c3ccc(Cl)cc3)ccc2O[C@@H](C)CCCCO[C@@H]1CN(C)Cc1ccc(C(F)(F)F)cc1 | inactive |
| O=C(C[C@@H]1C=C[C@H](NC(=O)CN2CCOCC2)[C@@H](CO)O1)NC1CCCCC1 | inactive |
| C[C@H]1CN([C@@H](C)CO)C(=O)c2cc(NS(=O)(=O)c3ccc(Cl)cc3)ccc2O[C@@H]1CN(C)Cc1ccc(Cl)c(Cl)c1 | active |
| COc1ccc2c3c(n(c2c1)C)[C@@H](CO)N(CC1CCOCC1)C[C@]13CCN(CC1)C(=O)c1cnccn1 | inactive |
| C[C@H](CO)N1C[C@H](C)[C@@H](CN(C)C(=O)Cc2ccccc2)Oc2ncc(C#CC3(O)CCCC3)cc2C1=O | inactive |
| Cc1noc(C)c1NC(=O)N(C)C[C@@H]1Oc2ccc(NC(=O)Cn3cnnn3)cc2CC(=O)N([C@@H](C)CO)C[C@H]1C | inactive |
| C[C@@H]1CCCCO[C@H](CN(C)C(=O)c2ccccc2)[C@H](C)CN([C@@H](C)CO)C(=O)c2cc(NC(=O)Cc3ccccc3)ccc2O1 | inactive |
| C[C@H](CO)N1C[C@H](C)[C@@H](CN(C)S(=O)(=O)c2cn(C)cn2)OCCCC[C@H](C)Oc2ccc(NC(=O)Nc3ccc(C(F)(F)F)cc3)cc2C1=O | active |
| CC(C)(C)c1ccc(C(=O)CCCN2CCC(OC(c3ccccc3)c3ccccc3)CC2)cc1 | active |
| C=CCC[C@@H](Cc1ccc(F)cc1)C(=O)O[C@@H](CNC(=O)[C@@H](CC=C)CC(=O)N[C@H](CO)Cc1ccccc1)c1ccccc1 | inactive |
| CC(=O)OC1C(=O)C2(C)C(O)CC3OCC3(OC(C)=O)C2C(OC(=O)c2ccccc2)C2(O)CC(OC(=O)C(O)C(NC(=O)c3ccccc3)c3ccccc3)C(C)=C1C2(C)C (stereo unspecified) | inactive |
| C[C@@H]1CN([C@@H](C)CO)C(=O)c2cc(NC(=O)Nc3ccccc3)ccc2O[C@@H](C)CCCCO[C@@H]1CN(C)Cc1ccc(C(F)(F)F)cc1 | inactive |
| Cc1noc(C)c1S(=O)(=O)Nc1ccc2c(c1)C(=O)N([C@H](C)CO)C[C@H](C)[C@@H](CN(C)C(=O)NC(C)C)O2 | inactive |
| COC(=O)C1=CO[C@@H](O[C@@H]2O[C@H](CO)[C@@H](O)[C@H](O)[C@H]2O)[C@@H]2[C@@H](CO)C=C[C@H]12 | inactive |
| C[C@H]1CN([C@@H](C)CO)C(=O)c2cccc(NC(=O)Nc3ccccc3)c2O[C@H]1CN(C)C(=O)Nc1cccc2ccccc12 | inactive |
